Measurements published in ChEMBL document CHEMBL1961873, “Compounds: GSK PKIS; Assays: Nanosyn kinase panel” (2012).

What was measured:
[1] = target: Platelet-derived growth factor receptor beta (Homo sapiens) (UniProt P09619); details: at 1 µM;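 note: each value is a mean percent inhibition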
[2] = target: Tyrosine-protein kinase FRK (Homo sapiens) (UniProt P42685); details: at 0.1 µM
[3] = target: Tyrosine-protein kinase FRK (Homo sapiens) (UniProt P42685); details: at 1 µM
[4] = target: Protein-tyrosine kinase 2-beta (Homo sapiens) (UniProt Q14289); details: at 0.1 µM
[5] = target: Protein-tyrosine kinase 2-beta (Homo sapiens) (UniProt Q14289); details: at 1 µM
[6] = target: Proto-oncogene tyrosine-protein kinase receptor Ret (Homo sapiens) (UniProt P07949); details: at 1 µM
Chain of Proto-oncogene tyrosine-protein kinase receptor Ret (Homo sapiens) (P07949 whole entry): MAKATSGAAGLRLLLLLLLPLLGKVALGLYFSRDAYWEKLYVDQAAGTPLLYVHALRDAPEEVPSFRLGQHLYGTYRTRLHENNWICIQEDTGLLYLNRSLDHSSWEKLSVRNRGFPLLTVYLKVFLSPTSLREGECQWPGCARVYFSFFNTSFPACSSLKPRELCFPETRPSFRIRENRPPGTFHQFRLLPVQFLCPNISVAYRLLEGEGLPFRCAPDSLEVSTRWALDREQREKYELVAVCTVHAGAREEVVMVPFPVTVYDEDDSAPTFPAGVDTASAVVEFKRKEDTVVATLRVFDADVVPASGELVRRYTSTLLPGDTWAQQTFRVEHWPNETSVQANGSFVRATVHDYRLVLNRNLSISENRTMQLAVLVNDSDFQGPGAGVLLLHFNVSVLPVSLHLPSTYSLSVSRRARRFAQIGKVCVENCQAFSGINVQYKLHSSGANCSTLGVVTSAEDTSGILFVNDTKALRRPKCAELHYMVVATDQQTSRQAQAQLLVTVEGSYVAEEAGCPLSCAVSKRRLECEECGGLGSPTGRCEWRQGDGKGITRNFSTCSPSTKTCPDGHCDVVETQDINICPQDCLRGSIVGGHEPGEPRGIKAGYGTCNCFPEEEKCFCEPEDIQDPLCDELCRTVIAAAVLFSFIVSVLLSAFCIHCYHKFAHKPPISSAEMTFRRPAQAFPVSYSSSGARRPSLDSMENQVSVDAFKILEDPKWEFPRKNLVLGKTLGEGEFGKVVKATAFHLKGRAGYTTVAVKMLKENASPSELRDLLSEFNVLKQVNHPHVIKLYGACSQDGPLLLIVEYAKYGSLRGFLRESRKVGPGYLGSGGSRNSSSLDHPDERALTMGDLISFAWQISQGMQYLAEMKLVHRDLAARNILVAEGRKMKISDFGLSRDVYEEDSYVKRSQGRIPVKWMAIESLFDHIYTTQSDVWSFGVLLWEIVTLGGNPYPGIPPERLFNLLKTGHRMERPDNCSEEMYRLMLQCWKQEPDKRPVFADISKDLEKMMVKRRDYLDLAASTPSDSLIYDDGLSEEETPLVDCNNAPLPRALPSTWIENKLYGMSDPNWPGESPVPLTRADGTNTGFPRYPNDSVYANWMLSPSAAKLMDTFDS

[7] = tested on: Proto-oncogene tyrosine-protein kinase receptor Ret (Homo sapiens), P07949 [V804L]; details: at 0.1 µM
Chain of Proto-oncogene tyrosine-protein kinase receptor Ret (Homo sapiens), P07949 [V804L] (P07949 whole entry V804L): as the sequence (P07949 whole entry) above, with V804L counted along it

[8] = tested on: Proto-oncogene tyrosine-protein kinase receptor Ret (Homo sapiens), P07949 [V804L]; details: at 1 µM
[9] = tested on: Proto-oncogene tyrosine-protein kinase receptor Ret (Homo sapiens), P07949 [Y791F]; details: at 0.1 µM
Chain of Proto-oncogene tyrosine-protein kinase receptor Ret (Homo sapiens), P07949 [Y791F] (P07949 whole entry Y791F): as the sequence (P07949 whole entry) above, with Y791F counted along it

[10] = tested on: Proto-oncogene tyrosine-protein kinase receptor Ret (Homo sapiens), P07949 [Y791F]; details: at 1 µM
[11] = target: Macrophage-stimulating protein receptor (Homo sapiens) (UniProt Q04912); details: at 0.1 µM
[12] = target: Macrophage-stimulating protein receptor (Homo sapiens) (UniProt Q04912); details: at 1 µM
[13] = target: Proto-oncogene tyrosine-protein kinase ROS (Homo sapiens) (UniProt P08922); details: at 0.1 µM
Chain of Proto-oncogene tyrosine-protein kinase ROS (Homo sapiens) (P08922 whole entry): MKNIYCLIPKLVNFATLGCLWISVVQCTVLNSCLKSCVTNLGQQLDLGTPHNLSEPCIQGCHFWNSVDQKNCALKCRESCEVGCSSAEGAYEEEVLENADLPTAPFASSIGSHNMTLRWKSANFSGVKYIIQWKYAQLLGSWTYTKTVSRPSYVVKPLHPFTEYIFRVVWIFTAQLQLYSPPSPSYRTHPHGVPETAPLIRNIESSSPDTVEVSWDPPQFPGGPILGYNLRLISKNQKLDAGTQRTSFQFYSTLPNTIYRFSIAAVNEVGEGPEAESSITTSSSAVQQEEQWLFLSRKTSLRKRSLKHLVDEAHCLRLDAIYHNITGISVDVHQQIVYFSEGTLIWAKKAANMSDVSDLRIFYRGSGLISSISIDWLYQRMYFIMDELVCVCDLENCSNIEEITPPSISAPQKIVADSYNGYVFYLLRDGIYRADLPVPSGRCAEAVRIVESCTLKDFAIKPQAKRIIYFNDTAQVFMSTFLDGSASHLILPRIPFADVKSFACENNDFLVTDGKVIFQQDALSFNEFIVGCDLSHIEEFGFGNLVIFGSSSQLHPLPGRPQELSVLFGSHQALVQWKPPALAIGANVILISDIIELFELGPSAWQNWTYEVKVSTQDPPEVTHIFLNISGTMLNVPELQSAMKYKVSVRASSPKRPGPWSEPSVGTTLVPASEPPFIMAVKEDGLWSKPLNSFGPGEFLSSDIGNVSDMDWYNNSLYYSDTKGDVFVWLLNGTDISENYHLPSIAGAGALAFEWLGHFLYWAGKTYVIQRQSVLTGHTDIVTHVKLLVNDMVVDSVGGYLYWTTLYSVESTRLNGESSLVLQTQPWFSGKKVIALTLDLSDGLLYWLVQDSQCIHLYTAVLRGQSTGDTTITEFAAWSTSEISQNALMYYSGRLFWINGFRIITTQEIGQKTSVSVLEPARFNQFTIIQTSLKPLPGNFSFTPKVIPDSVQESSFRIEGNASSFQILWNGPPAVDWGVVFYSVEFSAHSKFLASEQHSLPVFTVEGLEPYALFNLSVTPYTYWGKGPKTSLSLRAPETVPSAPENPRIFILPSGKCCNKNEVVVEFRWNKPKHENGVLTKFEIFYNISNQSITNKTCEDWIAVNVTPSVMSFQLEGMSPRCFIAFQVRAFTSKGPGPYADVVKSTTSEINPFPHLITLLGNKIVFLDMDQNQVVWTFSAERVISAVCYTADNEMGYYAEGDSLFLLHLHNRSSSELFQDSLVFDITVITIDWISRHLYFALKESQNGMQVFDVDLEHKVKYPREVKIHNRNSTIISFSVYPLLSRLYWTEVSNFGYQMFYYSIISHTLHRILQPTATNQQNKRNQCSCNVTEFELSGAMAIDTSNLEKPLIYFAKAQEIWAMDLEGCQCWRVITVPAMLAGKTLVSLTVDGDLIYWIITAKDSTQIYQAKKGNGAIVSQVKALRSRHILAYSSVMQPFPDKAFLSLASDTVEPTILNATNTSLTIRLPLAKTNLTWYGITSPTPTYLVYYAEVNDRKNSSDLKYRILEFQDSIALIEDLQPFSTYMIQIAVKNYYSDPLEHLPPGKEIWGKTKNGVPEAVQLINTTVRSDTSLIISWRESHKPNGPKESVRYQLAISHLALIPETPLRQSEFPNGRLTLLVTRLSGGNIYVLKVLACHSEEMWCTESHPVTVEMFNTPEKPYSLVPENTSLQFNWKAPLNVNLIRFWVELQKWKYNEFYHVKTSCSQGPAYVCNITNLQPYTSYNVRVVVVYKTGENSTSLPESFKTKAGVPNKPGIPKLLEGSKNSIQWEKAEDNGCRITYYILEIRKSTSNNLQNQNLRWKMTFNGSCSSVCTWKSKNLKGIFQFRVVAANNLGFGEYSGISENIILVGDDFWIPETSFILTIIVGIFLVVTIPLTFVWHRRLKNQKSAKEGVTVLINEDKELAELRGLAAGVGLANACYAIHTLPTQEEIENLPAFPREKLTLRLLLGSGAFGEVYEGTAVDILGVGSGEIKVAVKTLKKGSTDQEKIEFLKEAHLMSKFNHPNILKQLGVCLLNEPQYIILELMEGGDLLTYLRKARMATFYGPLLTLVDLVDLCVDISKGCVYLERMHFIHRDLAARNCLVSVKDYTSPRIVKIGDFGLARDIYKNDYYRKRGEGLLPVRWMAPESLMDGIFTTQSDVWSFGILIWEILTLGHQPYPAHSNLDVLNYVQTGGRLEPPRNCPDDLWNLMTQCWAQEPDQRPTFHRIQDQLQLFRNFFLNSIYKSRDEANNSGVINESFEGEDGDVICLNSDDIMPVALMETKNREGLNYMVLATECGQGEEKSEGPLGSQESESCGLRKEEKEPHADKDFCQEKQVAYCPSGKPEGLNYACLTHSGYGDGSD

[14] = target: Proto-oncogene tyrosine-protein kinase ROS (Homo sapiens) (UniProt P08922); details: at 1 µM
[15] = target: Proto-oncogene tyrosine-protein kinase Src (Homo sapiens) (UniProt P12931); details: at 0.1 µM
[16] = target: Proto-oncogene tyrosine-protein kinase Src (Homo sapiens) (UniProt P12931); details: at 1 µM
[17] = target: Tyrosine-protein kinase Srms (Homo sapiens) (UniProt Q9H3Y6); details: at 0.1 µM
Chain of Tyrosine-protein kinase Srms (Homo sapiens) (Q9H3Y6 whole entry): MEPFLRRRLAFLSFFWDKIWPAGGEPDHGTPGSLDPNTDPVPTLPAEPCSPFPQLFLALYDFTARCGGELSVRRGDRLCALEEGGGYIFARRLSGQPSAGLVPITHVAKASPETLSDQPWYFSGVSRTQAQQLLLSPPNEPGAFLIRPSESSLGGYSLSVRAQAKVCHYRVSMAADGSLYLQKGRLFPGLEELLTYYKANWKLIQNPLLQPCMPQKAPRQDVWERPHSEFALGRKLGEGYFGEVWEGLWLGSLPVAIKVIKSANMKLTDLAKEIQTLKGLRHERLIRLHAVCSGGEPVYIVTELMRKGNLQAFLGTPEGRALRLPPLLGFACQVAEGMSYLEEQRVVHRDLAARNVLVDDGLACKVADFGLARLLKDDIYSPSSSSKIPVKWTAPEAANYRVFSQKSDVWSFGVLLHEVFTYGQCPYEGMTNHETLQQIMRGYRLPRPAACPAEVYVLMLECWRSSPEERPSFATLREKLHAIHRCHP

[18] = target: Tyrosine-protein kinase Srms (Homo sapiens) (UniProt Q9H3Y6); details: at 1 µM
[19] = target: Tyrosine-protein kinase SYK (Homo sapiens) (UniProt P43405); details: at 0.1 µM;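 note: reported percentages are mean inhibition values for SYK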
[20] = target: Proto-oncogene tyrosine-protein kinase receptor Ret (Homo sapiens) (UniProt P07949); details: at 0.1 µM

Chain of Platelet-derived growth factor receptor beta (Homo sapiens) (P09619 whole entry): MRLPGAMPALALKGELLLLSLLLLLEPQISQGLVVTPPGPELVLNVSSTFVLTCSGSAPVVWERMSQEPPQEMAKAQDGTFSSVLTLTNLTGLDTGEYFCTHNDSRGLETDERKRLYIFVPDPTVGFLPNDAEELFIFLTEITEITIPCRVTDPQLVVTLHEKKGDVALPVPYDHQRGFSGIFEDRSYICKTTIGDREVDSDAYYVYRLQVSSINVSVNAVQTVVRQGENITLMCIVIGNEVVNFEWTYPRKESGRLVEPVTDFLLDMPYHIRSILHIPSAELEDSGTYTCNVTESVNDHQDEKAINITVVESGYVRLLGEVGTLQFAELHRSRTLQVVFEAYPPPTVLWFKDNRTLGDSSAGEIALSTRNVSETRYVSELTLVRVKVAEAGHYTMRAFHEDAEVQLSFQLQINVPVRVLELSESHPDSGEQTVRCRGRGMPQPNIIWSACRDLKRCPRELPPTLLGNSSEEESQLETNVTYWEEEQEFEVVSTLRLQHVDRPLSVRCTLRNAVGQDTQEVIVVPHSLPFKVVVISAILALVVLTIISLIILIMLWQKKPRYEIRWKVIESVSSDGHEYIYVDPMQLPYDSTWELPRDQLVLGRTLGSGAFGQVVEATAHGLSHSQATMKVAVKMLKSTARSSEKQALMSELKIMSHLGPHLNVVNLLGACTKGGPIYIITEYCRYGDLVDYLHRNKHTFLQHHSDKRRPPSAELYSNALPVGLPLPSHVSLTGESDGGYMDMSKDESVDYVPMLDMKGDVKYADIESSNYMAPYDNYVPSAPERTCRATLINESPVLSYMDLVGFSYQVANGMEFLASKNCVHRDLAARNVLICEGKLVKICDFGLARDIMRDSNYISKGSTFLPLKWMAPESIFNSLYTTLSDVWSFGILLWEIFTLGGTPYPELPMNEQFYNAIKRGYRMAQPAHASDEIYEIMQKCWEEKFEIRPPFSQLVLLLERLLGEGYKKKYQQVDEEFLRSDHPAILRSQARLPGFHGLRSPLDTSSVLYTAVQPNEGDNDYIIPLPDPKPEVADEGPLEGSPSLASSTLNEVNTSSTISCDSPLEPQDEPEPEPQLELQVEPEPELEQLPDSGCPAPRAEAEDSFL

Structure (SMILES)	inhibition [1]	inhibition [2]	inhibition [3]	inhibition [4]	inhibition [5]	inhibition [6]	inhibition [7]	inhibition [8]	inhibition [9]	inhibition [10]	inhibition [11]	inhibition [12]	inhibition [13]	inhibition [14]	inhibition [15]	inhibition [16]	inhibition [17]	inhibition [18]	inhibition [19]	inhibition [20]
COc1ccc2ncn(-c3cc(O[C@H](C)c4ccccc4Cl)c(C(N)=O)s3)c2c1	18.7%	3.26%	4.73%	6.17%	9.58%	9.64%	2.37%	7.27%	5.2%	8.71%	2.64%	3.04%	6.54%	10.9%	6.13%	5.73%	-3.68%	-2.35%	-1.79%	–
NS(=O)(=O)c1ccc(Nc2cc(-c3ccc(O)c(F)c3)n[nH]2)cc1	53.4%	-1.68%	0.93%	-2.28%	-1.9%	55%	10.6%	47.6%	14.1%	55.5%	-1.82%	10.5%	0.96%	3.04%	-0.44%	8.59%	-1.1%	1.72%	3.87%	11.3%
Nc1nccc(-c2c(-c3ccc(F)cc3)ncn2C2CCC(O)CC2)n1 (stereo unspecified)	30.3%	-0.89%	5.08%	-2.8%	2.44%	19.3%	0.11%	5.11%	3.7%	25.2%	3.96%	13.3%	28.6%	76.4%	0.34%	18.3%	-0.15%	2.5%	-1.99%	3.09%
NC(=O)c1ccc(Oc2nccc(-c3c(-c4ccc(F)cc4)ncn3C3CCNCC3)n2)cc1	6.41%	2.8%	4.67%	-0.03%	10.9%	2.99%	2.2%	5.79%	3.11%	3.63%	4.31%	6.11%	9.43%	7.5%	13%	13.6%	-3.65%	-3.42%	-0.16%	1.55%
CCS(=O)(=O)c1ccc(OC)c(Nc2ncc(-c3ccccc3Cl)o2)c1	28%	0.68%	4.99%	6.54%	45.2%	8.62%	3.06%	21.2%	2.23%	9.6%	-3.54%	8.49%	-1.24%	4.38%	4.44%	23.4%	2.76%	3.31%	-0.36%	4%
CCc1cccc(CC)c1/C=C/c1cncc(C(=O)NC)c1	9.24%	0.72%	2.05%	4.52%	5.62%	7.18%	–	3.16%	5.49%	2.43%	-0.25%	6%	2.24%	4.93%	2.97%	10.2%	0.35%	-0.17%	-3.77%	6.73%
CN1CCN(CCCNc2nc3ccc(Oc4ccc(NC(=O)Nc5cc(C(F)(F)F)ccc5F)cc4)cc3[nH]2)CC1	25.8%	-0.13%	5.78%	6.22%	7.87%	86.2%	38.8%	74.9%	65.8%	83.9%	-2.7%	5.53%	5.6%	9.76%	4.89%	3.58%	2.32%	0.43%	0.25%	76.2%
O=C(Nc1ccc(Oc2ccc3[nH]c(NC(=O)c4ccccc4)nc3c2)cc1)Nc1cc(C(F)(F)F)ccc1F	31.1%	1.86%	2.1%	5.27%	14.2%	90.2%	25.4%	78.7%	38.6%	87%	0.56%	5.31%	4.24%	11.4%	4.33%	11.2%	1.78%	4.56%	-1%	62.6%
N#Cc1ccc(Oc2nccc(-c3c(-c4ccc(F)cc4)ncn3C3CCNCC3)n2)cc1	5.37%	2.75%	4.03%	6.64%	13.4%	4.32%	3.48%	4.02%	6.66%	9.04%	5.63%	4.9%	5%	7.93%	7.01%	6.12%	-3.21%	-3.22%	-0.77%	6.33%
O=C(Nc1n[nH]c2cc(-c3ccccc3)ccc12)C1CC1	13.3%	2.92%	2.17%	11.3%	7.93%	5.93%	1.54%	0.17%	4.42%	10.6%	3.18%	5.31%	6.26%	7.64%	0.33%	10.7%	-0.84%	3.11%	-3.33%	4.67%
CCc1ccc(Oc2nccc(-c3c(-c4ccc(F)cc4)ncn3C3CCNCC3)n2)cc1	13.8%	0.83%	-0.45%	-1.83%	2.07%	7.38%	3.58%	4.57%	4%	8.79%	3.67%	2.97%	6.34%	6.93%	10.2%	10%	-0.71%	-0.39%	0.89%	3.04%
COc1ccc(-c2ccc3c(NC(=O)C4CC4)n[nH]c3n2)cc1	5.91%	0.53%	-0.31%	0.18%	6.52%	1.93%	6.95%	9.13%	0.39%	9.16%	6.88%	2.2%	2.06%	3.33%	7.63%	4.36%	-2.79%	2.08%	0.08%	0.65%
COc1cc2ncn(-c3cc(OCc4ccccc4C(F)(F)F)c(C(C)=O)s3)c2cc1OC	21.5%	0.97%	2.94%	–	–	5.58%	5.33%	9.72%	7.72%	12.8%	2.88%	20%	0.39%	7.62%	6.86%	6.06%	-2.02%	0.82%	0.3%	4.62%
COc1cc2ncn(-c3cc(OCCc4ccccc4)c(C(N)=O)s3)c2cc1OC	49.9%	0.72%	1.86%	3.82%	4.2%	23.2%	0.58%	9.89%	6.66%	21.3%	-1.46%	6.81%	3.89%	6.98%	1.6%	12.9%	-2.94%	-2.68%	-2.02%	3.22%
